# Test results reported in the supplement of paper PMC10720658.
# ± gives the standard deviation of the averaged measurements.
# Tested on: AEK1 (Tb927.3.2440)
# Assay: percent reduction in TR-FRET probe signal relative to DMSO control; higher = stronger displacement of ATP-site probe (binding)
# Conditions: 1 µM; incubation time 1 h
row,Compound,percent reduction in TR-FRET probe signal
1,CCN1CCN(C(=O)Cc2ccc(Nc3ncc(F)c(Nc4ccc(C(=O)Nc5ccccc5Cl)cc4)n3)cc2)CC1 [Aurora A Inhibitor I],24.1 ± 4.8%
2,Cn1cc(C2=C(c3cn(C4CCN(Cc5ccccn5)CC4)c4ccccc34)C(=O)NC2=O)c2ccccc21,-6.77 ± 7.9%
3,COc1ccc(N(C(=O)Oc2c(C)cccc2C)c2ccnc(Nc3ccc(N4CCN(C)CC4)cc3)n2)c(OC)c1,12.5 ± 3.4%
4,O=c1[nH]c2ccc(Cl)cc2c(N[C@@H]2CN3CCC2CC3)c1-c1nc2ccccc2[nH]1,25.9 ± 11%
5,COc1ccc2c(c1)/C(=C/c1cnc[nH]1)C(=O)N2,-2.34 ± 5.7%
6,CC(C)(C)c1cc(C=C(C#N)C#N)cc(Br)c1O,17.3 ± 12%
7,N#CC(C#N)=Cc1ccc(O)c(O)c1,7.98 ± 17%
8,Cc1ccccc1-n1c(Cn2ncc3c(N)ncnc32)nc2cccc(C)c2c1=O,-5.42 ± 2.9%
9,CC(C)(C)c1cc(C=C(C#N)C#N)cc(C(C)(C)C)c1O [Tyrphostin 9],15.1 ± 1.3%
10,C/C(O)=C(\C#N)C(=O)Nc1cc(Br)ccc1Br,-3.29 ± 1.9%
11,O=c1[nH]c2ccccc2n1C1CCN(Cc2ccc(-c3nc4cc5nc[nH]c5cc4nc3-c3ccccc3)cc2)CC1,-9.38 ± 1.6%
